MITF primary: human MITF inhibition, primary screen | inhibition, % at 2.6 µM | O75030 | hit rate 0.91% among 650,000 | AID 1259374 | AlphaScreen MITF homodimerization, bead proximity signal; in the data active = inhibition above about 50%;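 also: 0% = vehicle wells with protein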
FBW7 activator: human FBW7 E3 ligase activation, primary screen; AID 1259310; hit rate 0.13% among 650,000; normalized activity (activation), % at 26.1 µM; AlphaScreen FBW7–phospho-cyclin E peptide binding, activator screen; in the data active = normalized activity above about 1.9%;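 also: purified mutant Fbw7 with reduced substrate affinity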
GPR151 activ: human GPR151 activation; Q8TDV0; PathHunter beta-arrestin GPR151 cells, luminescence; activation, % at 11.2 µM; hit rate 1% among 650,000; in the data active = activation above about 4.9%;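 also: 0% = median of compound wells and 100% = cells with positive control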
Target sequence (Q8TDV0 whole entry, looked up): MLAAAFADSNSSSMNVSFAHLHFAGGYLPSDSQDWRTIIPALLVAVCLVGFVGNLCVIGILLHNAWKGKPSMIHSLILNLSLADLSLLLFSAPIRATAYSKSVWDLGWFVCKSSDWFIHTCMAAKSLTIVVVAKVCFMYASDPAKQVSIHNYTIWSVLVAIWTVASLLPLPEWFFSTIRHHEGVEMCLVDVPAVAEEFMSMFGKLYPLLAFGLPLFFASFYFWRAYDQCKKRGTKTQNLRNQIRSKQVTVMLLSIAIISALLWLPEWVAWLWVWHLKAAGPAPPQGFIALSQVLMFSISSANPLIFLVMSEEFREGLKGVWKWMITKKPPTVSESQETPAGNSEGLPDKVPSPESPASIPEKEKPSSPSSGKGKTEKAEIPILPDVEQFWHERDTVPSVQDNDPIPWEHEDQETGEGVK
TEAD-YAP block: TEAD-YAP interaction inhibition. HEK-TIYL cells, TEAD-Gal4/YAP UAS-luciferase luminescence. AID 1259422. inhibition, % at 9.12 µM. hit rate 1.4% among 640,000; in the data active = inhibition above about 32%;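 also: 0% = median of test compound wells and 100% = reference inhibitor wells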
An asterisk follows results filed as active. A selection: hits, their analogues and other compounds. The true share with any hit is near 3.4%.

SMILES	MITF primary	FBW7 activator	GPR151 activ	TEAD-YAP block
COc1ccccc1NC(=O)CC(C(=O)O)N(C)C (configuration not stated)	15	0	3	9
CCCCS(=O)(=O)/C=C\C=C\S(=O)(=O)CCCC	0	0	1	90*
c1cc2c(cc1-c1cnc3ccc(NC4CCOCC4)nn13)OCO2	-28	0	0	54*
Cc1ccc(S(=O)(=O)Nc2ccc(Cl)c3cccnc23)cc1	-11	0	-1	58*
CC(C)(C)CC(=O)NCc1nc(-c2ccccc2)no1	2	0	1	-3
COc1ccc(C(=O)N/N=C(\C)CC(=O)Nc2cccnc2)cc1OC	8	0	-1	34*
CN(C)CCNc1ccn2ncc(-c3ccc4c(c3)OCO4)c2n1	-1	2.0*	-1	-3
Cc1cc(=O)oc2c1ccc1oc(C(=O)c3ccc(Cl)cc3)c(-c3ccccc3)c12	-1	0	0	63*
Cc1csc(N/N=C\c2ccccn2)n1	16	-2	-7	79*
CNC(=O)c1ncccc1Nc1cc(Nc2ccc3[nH]ncc3c2)ncc1C(F)(F)F	3	0	1	9
CC(C)(C)c1ccc(C(=O)Nc2cccc3c(=O)[nH][nH]c(=O)c23)cc1	-7	0	-1	76*
O=C(COc1ccc(Br)cc1)Nc1ccccn1	-7	0	0	62*
Cc1ccc(-n2c(O)c(C=Nc3ccc(S(N)(=O)=O)cc3)c3ccccc3c2=O)cc1C	1	0	-1	80*
c1cc(-n2cnc3c(NCCN4CCOCC4)nc(N4CCC(N5CCOCC5)CC4)nc32)cs1	-2	0	0	43*
COc1ccccc1-n1nc(C(=O)N2CCC(C(N)=O)CC2)c2ccccc2c1=O	7	0	1	-7
CCOc1ccc2cc3c(N)c(C(=O)N4CCCC(C)C4)sc3nc2c1 (configuration not stated)	-7	0	0	-1
c1ccc(Nc2ccnc(N3CCc4ccccc4C3)n2)cc1	-1	0	-1	-47
Cc1ncoc1C(=O)N1CCC(Oc2ccc(C(=O)NCCc3ccccc3)cc2)CC1	-2	0	0	50*
Cc1cc(N2CCOCC2)nc(Nc2ccc(NC(=O)COc3ccccc3)cc2)n1	-9	0	5	81*
COc1ccc(-c2cc(Nc3ccc(NC(C)=O)cc3)nc(N)n2)cn1	-6	0	-1	-13
CN(c1ncnc(N)c1[N+](=O)[O-])C1CCS(=O)(=O)C1 (configuration not stated)	10	0	-1	22
COc1ccc(C2=NN3C(C2)c2cc(OC)ccc2OC3c2ccc(OC)cc2)cc1 (configuration not stated)	6	0	-5	15
CCOC(=O)C1=C(C)N=c2s/c(=C\c3cc(Br)c(O)c(Br)c3)c(=O)n2C1c1cccs1 (configuration not stated)	-1	0	-1	-16
Cc1nn(-c2ccccc2)c2sc(C(=O)Nc3cc(C(F)(F)F)ccc3Cl)cc12	6	0	3	-1
Cc1ccc(N2C(=O)CC(Sc3nc(C)cc(C)n3)C2=O)cc1 (configuration not stated)	-6	0	1	19
SMILES	MITF primary	FBW7 activator	GPR151 activ	TEAD-YAP block
CCCCCCCC(=O)Nc1ccc(C(=O)Nc2ccccc2I)cc1	-4	0	1	-1
Cc1ccc([N+](=O)[O-])c(OCCCN2CCN(Cc3ccccc3)CC2)c1	44	0	1	-6
CCCNc1nc(N2CCCC2CO)nc2c1ncn2-c1ccsc1 (configuration not stated)	8	0	0	37*
Nc1nc(-c2ccccc2)cc(N2CCCC2)n1	18	0	0	45*
c1cc(CCNc2nccn3c(-c4ccsc4)cnc23)ccn1	-9	0	-1	39*
NN1C(=O)/C(=C/c2ccc(O)c(Br)c2)SC1=S	20	-1	-8	33*
CC(C)n1cnc2c(Nc3ccc(N4CCOCC4)cc3)nc(-c3ccc(C(N)=O)cc3)nc21	2	0	-1	32*
COc1ccccc1-c1ccc(=O)n(CC(=O)NCc2ccccc2)n1	21	0	-1	-10
O=C(N/N=C/c1ccc(O)cc1)c1cc(-c2ccc(Br)cc2)n[nH]1	8	0	0	19
O=[N+]([O-])c1cnc(Nc2ccc(S(=O)(=O)Nc3nccs3)cc2)c([N+](=O)[O-])c1	9	0	1	0
O=C(CCc1c[nH]c2ccccc12)N1CCc2nnc(Cc3ccccc3)n2CC1	-28	0	0	-3
Cc1ncn(-c2ccc(Nc3ncc4cccc(-n5cccn5)c4n3)cc2)n1	2	0	3	43*
CCCCOC(=O)c1ccccc1C(=O)c1ccc2nc(NC(=O)OC)[nH]c2c1	3	0	0	39*
COc1ccccc1NC(=O)N(CCCO)Cc1cc2ccc(C)c(C)c2[nH]c1=O	1	0	1	1
CCN(CC)C(=O)Cn1cnc2sc(C(=O)Nc3cc(OC)ccc3OC)c(C)c2c1=O	3	0	0	0
Cc1cc(NC(=O)CSc2nc3ccccc3c(=O)n2CCC(=O)N2CCN(c3ccccc3)CC2)n[nH]1	-2	0	2	-3
CC(=O)Nc1cccc(-c2cccc3cnc(Nc4ccc(-n5cnc(C)n5)cc4)nc23)c1	21	0	-1	57*
CC(C)n1cnc2c(Nc3ccccc3)nc(-c3ccc(C(=O)NC4CC4)cc3)nc21	-20	0	-1	32*
O=C(O)c1cc2c3c(c1)C1C=CCC1C(c1ccccc1)N3CC1CC=CC21 (configuration not stated)	56*	0	1	13
COc1ccc(N2C(=O)C3C(c4cccc(Br)c4)OC4(C(=O)c5ccccc5C4=O)C3C2=O)cc1 (configuration not stated)	81*	0	0	5
O=C(Nc1cccnc1)c1cnn2cc(Br)cnc12	-10	0	3	-12
Cc1nc2ccccn2c1-c1csc(Nc2ccc(O)cc2)n1	-1	0	2	31
NC(=O)c1ccc(NC(=O)Cn2cc(S(=O)(=O)Cc3ccccc3)c3ccccc32)cc1	7	0	0	-4
CC(C)(C)NC(=O)Cn1nc2c3ccccc3nc(C3CC3)n2c1=O	-1	0	-1	44*
C=CCn1c(SCC(=O)Nc2nccs2)nnc1-c1ccccc1O	-6	0	0	61*
SMILES	MITF primary	FBW7 activator	GPR151 activ	TEAD-YAP block
COc1cccc(/C=N/NC(=O)c2ccc(-c3ccccc3)cc2)c1O	2	0	-1	83*
COc1cc(/C=N\Nc2ccc([N+](=O)[O-])cn2)c(Br)cc1O	-3	20*	2	8
Cc1ncn(-c2ccc(Nc3nccc(-c4ccc(C#N)c(N5CCCC5)c4)n3)cc2)n1	20	0	-1	30
CC(=O)Nc1ccc(Nc2nc(-c3c(C)nc4ccccn34)cs2)cc1	-6	0	0	50*
Cc1cc(OCCOCCNC(C)(C)C)cc(C)c1Cl	31	0	1	0
O=C(CC1(O)C(=O)N(CCc2ccccc2)c2ccccc21)c1ccc(Cl)cc1 (configuration not stated)	-16	0	1	8
CC(CCn1cccn1)NC(=O)c1cc(COc2ccc3ncccc3c2)on1 (configuration not stated)	10	0	1	16
O=C(Nc1ncc(Cc2ccc(F)cc2)s1)c1ccc(Br)cc1	9	0	-1	38*
CC(=O)Nc1nc(-c2ccccc2C)ccc1C(=O)N(C)C	17	0	0	-2
CN(c1ncccc1CNc1nc(Nc2ccc3c(c2)CC(=O)N3)ncc1C(F)(F)F)S(C)(=O)=O	7	0	-1	77*
O=C(CSc1ccc(-c2cccnc2)nn1)NCc1ccccc1Cl	-10	0	-1	-3
COc1ccc(F)cc1C(=O)C1CCCN(C(=O)c2cn3ccsc3n2)C1 (configuration not stated)	4	0	0	-14
